Hits are enriched below; roughly 12% of the tested compounds scored in any of these assays.
HP1b chromo inh – HTS for Inhibitors of HP1-beta Chromodomain Interactions with Methylated Histone Tails | Chromobox protein homolog 1 (Homo sapiens), P83916 | AlphaScreen HP1-beta / biotin-H3K9me3 peptide binding | Potency, µM (doses to about 114 µM), most hits filed as inhibitors | 0.56% of 390,000 active; also: nearly all actives have a fitted effect of over 70% in size
Target sequence (P83916 whole entry, looked up): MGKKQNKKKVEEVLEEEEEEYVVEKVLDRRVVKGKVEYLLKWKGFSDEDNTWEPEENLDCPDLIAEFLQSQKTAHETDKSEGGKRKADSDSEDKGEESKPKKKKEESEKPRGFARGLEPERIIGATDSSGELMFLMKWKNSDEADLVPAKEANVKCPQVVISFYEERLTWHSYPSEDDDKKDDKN
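HP1-beta protein (50 nM final) preincubated 30 min at room temperature with biotinylated H3(1-18)K9me3 peptide (50 nM) in PBS pH 7.4, 0.01% Tween-20, then compound added for 30 min. AlphaScreen streptavidin donor/nickel chelate acceptor beads (10 ug/mL final), 30 min dark, luminescence read.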
BAZ2B block – qHTS Assay for Inhibitors of BAZ2B; AlphaScreen BAZ2B-H3K14Ac peptide displacement; Bromodomain adjacent to zinc finger domain protein 2B (Homo sapiens), Q9UIF8; AID 504333, 2011; Potency, µM (series often up to 114 µM), most hits filed as inhibitors; 4.4% of 360,000 active; also: nearly all actives have a fitted effect of over 60% in size
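BAZ2B (50 nM) with biotin-H3(5-23)K14Ac peptide (50 nM) in PBS pH 7.4, 0.01% Tween-20, preformed 30 min, then compound 30 min at room temperature; top concentration 110uM. AlphaScreen streptavidin donor/nickel chelate acceptor beads (10 ug/mL final), 20 min dark, signal read.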
PLK1 PBD block – qHTS for Inhibitors of PLK1-PDB (polo-like kinase 1 - polo-box domain): Primary Screen; Serine/threonine-protein kinase PLK1 (Homo sapiens), P53350; Plk1 PBD binding of FITC phosphopeptide, fluorescence polarization; Potency, µM, usual class: inhibitors; 2.8% of 360,000 active; AID 720504, 2013; also: series mostly up to about 57 µM; nearly all actives have a fitted effect of over 65% in size
G9a inh – qHTS Assay for Inhibitors of Histone Lysine Methyltransferase G9a; AID 504332, 2011; G9a H3K9 monomethylation, AlphaScreen, 2 h; 8.8% of 350,000 active; Potency, µM (top dose mostly 102 µM), usual class: inhibitors; Histone-lysine N-methyltransferase EHMT2 (Homo sapiens), Q96KQ7; also: nearly all actives have a fitted effect of over 75% in size
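Using a bead-based AlphaScreen, monomethylated H3K9 product from 2 h room-temperature reactions (G9a 20 nM, peptide 500 nM, SAM 20 uM) was detected with 0.5 ug/mL rabbit anti-H3K9me1 antibody.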
PI5P4K alpha inh – qHTS for Inhibitors of phosphatidylinositol 5-phosphate 4-kinase (PI5P4K); max response, %; AID 652105, 2013; Phosphatidylinositol 5-phosphate 4-kinase type-2 alpha (Homo sapiens), P48426; 1.2% of 330,000 active; PI5P4Kalpha enzyme, ADP-Glo luminescence, 60 min; stronger effect = lower value; active = max response of -50% or lower; inconclusive = between -30% and -50%; inactive = -30% or higher; also: value at the top dose of about 77 µM
Target sequence (P48426 whole entry, looked up): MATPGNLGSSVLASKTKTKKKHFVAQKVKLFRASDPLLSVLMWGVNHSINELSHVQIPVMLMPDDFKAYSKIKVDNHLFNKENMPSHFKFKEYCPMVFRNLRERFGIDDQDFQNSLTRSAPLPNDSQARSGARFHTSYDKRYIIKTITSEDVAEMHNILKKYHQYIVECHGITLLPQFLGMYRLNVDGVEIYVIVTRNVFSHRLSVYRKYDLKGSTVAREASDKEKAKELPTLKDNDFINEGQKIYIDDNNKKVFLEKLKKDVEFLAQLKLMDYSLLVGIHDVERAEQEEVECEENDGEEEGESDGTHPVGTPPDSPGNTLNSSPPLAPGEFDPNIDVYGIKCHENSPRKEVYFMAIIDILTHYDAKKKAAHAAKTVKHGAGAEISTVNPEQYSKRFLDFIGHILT
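qHTS, 1536-well: enzyme/substrate mix, compound by pin tool, 5 microM ATP final; RT 60 min; ADP-Glo reagents 1 (45 min) then 2 (30 min); luminescence.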
JMJD2A Tudor – qHTS Assay for Inhibitors of JMJD2A-Tudor Domain; Lysine-specific demethylase 4A (Homo sapiens), O75164; AlphaScreen JMJD2A-Tudor / H3K4me3 peptide binding; Potency, µM (titrated, usually from 114 µM), hits mostly inhibitors; 4.4% of 390,000 active; AID 504339, 2011; also: nearly all actives have a fitted effect of over 50% in size
Large screens that a line does not name were inactive. Unless noted, calls follow the shape of the dose curve; as a rule, active = well fitted curve in the direction sought with a large enough effect; inconclusive = small, poorly fitted or top-dose-only effect, or another doubt; inactive = no such curve, though single readings can be large; an effect the other way counts as inactive or inconclusive.

O=C(O)c1[nH]c2ccccc2c1NS(=O)(=O)c1ccc(F)cc1	BAZ2B block inconclusive, PLK1 PBD block inconclusive, G9a inh 70.8µM
CC1=Nc2ncnn2C(c2ccccc2)/C1=N\O (stereo not drawn)	BAZ2B block inconclusive, G9a inh 50.1µM (no result: PI5P4K alpha inh)
O=C(CSc1nnc(C2COc3ccccc3O2)o1)N1CCCCC1 (stereo not drawn)	G9a inh inconclusive
O=C(NCCCN1CCOCC1)c1ccc2c(c1)N(Cc1ccc(F)cc1)CCS2	BAZ2B block inconclusive, G9a inh 45µM, JMJD2A Tudor inconclusive
Cc1ccc(C2C(=O)N(C3CCCCCC3)CC(=O)N2CCC2=CCCCC2)cc1 (stereo not drawn)	none (no result: PLK1 PBD block, PI5P4K alpha inh)
NC(N)=N/N=C/c1cccc(Cl)c1Cl	G9a inh 18µM
Cc1cc(C)nc(N/N=C/C=C/c2ccccc2)n1	G9a inh 50µM
Cc1ccc(S(=O)(=O)N2CCN(S(=O)(=O)c3ccccc3)C2c2ccc(N(C)C)cc2)cc1 (stereo not drawn)	BAZ2B block inconclusive, G9a inh 8.9µM, JMJD2A Tudor inconclusive
COc1cccc(C(O)c2nc(-c3cccc(CO)c3)cs2)c1 (stereo not drawn)	none (no result: HP1b chromo inh, BAZ2B block, G9a inh, JMJD2A Tudor)
Cc1ccccc1CNC(=O)c1ccc(CN2CC(=O)N3CCCCC3C2=O)cc1 (stereo not drawn)	none (no result: PLK1 PBD block, PI5P4K alpha inh)
Cc1ccc(C(=O)Nc2nnc(S(=O)(=O)N3CCCc4ccccc43)s2)cc1	none (no result: PLK1 PBD block, PI5P4K alpha inh)
CCC(=O)NC(=S)NNC(=O)c1ccc([N+](=O)[O-])cc1	G9a inh inconclusive, JMJD2A Tudor 79µM (no result: PI5P4K alpha inh)
Cc1cc(Cl)c(OCCOCCN2CCNCC2)c(Cl)c1	none (no result: BAZ2B block, G9a inh)
COc1ccc(C(=O)Nc2ccc(-n3nncc3-c3ccc(OC)c(OC)c3)cc2)cc1	none (no result: PLK1 PBD block, PI5P4K alpha inh)
Cc1ccc2c(c1)-c1c(ssc1=S)C(C)(C)N2C(=O)CSC1=NCCS1	HP1b chromo inh inconclusive, BAZ2B block 8.9µM, G9a inh inconclusive, JMJD2A Tudor 5µM (no result: PI5P4K alpha inh)
c1ccc(SSc2ccccn2)nc1	HP1b chromo inh inconclusive, PLK1 PBD block 0.67µM, JMJD2A Tudor 4µM (no result: BAZ2B block, G9a inh)
O=C(OCC(O)C1OC(c2ccccc2)OC(COC(=O)c2ccccc2)C1O)c1ccccc1 (stereo not drawn)	none (no result: HP1b chromo inh, BAZ2B block, G9a inh, JMJD2A Tudor)
c1coc(CNc2ncnc3c2oc2ccccc23)c1	BAZ2B block inconclusive, G9a inh 56µM (no result: PI5P4K alpha inh)
Cc1ccc(S(=O)(=O)N(C)/N=C/C=C/c2ccccc2)cc1	G9a inh 35.5µM
CC(C)(C)C(=O)NC(=S)Nc1ccccn1	none
COc1ccc(O)c(C(=O)c2cc(SCC(=O)O)c3nc4sc5c(c4c(=O)n3c2)CCCC5)c1	HP1b chromo inh 25.1µM, BAZ2B block 22.4µM, PLK1 PBD block 26.7µM, PI5P4K alpha inh inconclusive, JMJD2A Tudor 25.1µM
O=c1[nH]cnc(O)c1C(c1ccc(Br)cc1)c1c(O)nc[nH]c1=O	none
COc1ccc(S(=O)(=O)NCC(c2ccco2)N2CCc3ccccc32)cc1 (stereo not drawn)	HP1b chromo inh inconclusive, BAZ2B block inconclusive, G9a inh inconclusive, JMJD2A Tudor inconclusive
Cc1ccc(N2C(=O)C3C4C=CC(CC4)C3C2=O)cc1[N+](=O)[O-] (stereo not drawn)	BAZ2B block 79.4µM
CCN(c1ccccc1)S(=O)(=O)c1ccc(C(=O)N(CCCN(C)C)c2nc3c(C)cccc3s2)cc1	BAZ2B block 28.2µM, JMJD2A Tudor 44.7µM (no result: G9a inh)
COC(=O)C1C(O)CC[C@@H]2CN3CCc4c([nH]c5ccccc45)C3C[C@@H]12 (stereo partly drawn)	none (no result: HP1b chromo inh, BAZ2B block, PLK1 PBD block, PI5P4K alpha inh, JMJD2A Tudor)
CCCN1CCC(NC(=S)Nc2ccc(S(N)(=O)=O)cc2)CC1	none
CC(C)(C)c1ccc(C2/C(=C(\O)c3ccc4c(c3)OCCO4)C(=O)C(=O)N2CCCN2CCOCC2)cc1 (stereo not drawn)	none
O=C(c1ccccn1)N(Cc1cc2ccccc2[nH]c1=O)C1CCCCC1	none
COc1cc(Cl)c(C)cc1NC(=O)COC(=O)C1=COCCO1	none
O=C(CC1(O)C(=O)Nc2ccccc21)c1cccc(-n2cccc2)c1 (stereo not drawn)	BAZ2B block 50µM, G9a inh inconclusive, JMJD2A Tudor inconclusive
CCc1ccccc1NC(=O)c1nnn(Cc2ccc(Cl)cc2)c1N	none (no result: PLK1 PBD block, PI5P4K alpha inh)
CCOC(=O)C1=C(CSc2nc3c(cc2C#N)CN(C)CC3)OC(N)=C(C#N)C1c1ccc(F)cc1 (stereo not drawn)	BAZ2B block inconclusive, G9a inh 40µM, PI5P4K alpha inh inconclusive, JMJD2A Tudor inconclusive
CC(C)c1ccc(NC(=O)c2cc(S(=O)(=O)NCc3ccccc3Cl)ccc2F)cc1	none (no result: PLK1 PBD block, PI5P4K alpha inh)
COc1cc(NC(=O)CSc2ncnc3sc4c(c23)CCCC4)c(C(=O)O)cc1OC	PLK1 PBD block 27µM, G9a inh inconclusive
COc1ccc(N2CCN(C(=O)COC(=O)CCc3ccccc3)CC2)cc1	none
O=C(CNC(=O)c1ccco1)N=Nc1c(O)n(CCc2ccccc2)c2ccccc12	BAZ2B block inconclusive
CN1C[C@@H]2[C@@H]3C(=O)N(C)C(=O)[C@@H]3[C@](C)(C1=O)N2C(=O)c1ccc(Cl)c(Cl)c1	none (no result: BAZ2B block, G9a inh)
O=C(C1=NN[C@@H]2C(=O)N(c3cccc(F)c3)C(=O)[C@H]12)c1ccc2ccccc2n1	G9a inh inconclusive
CCC[n+]1cn(/C(C(=S)Nc2cccc(Cl)c2C)=C(/[O-])c2ccc(OC)c(OC)c2)c2ccccc21	BAZ2B block inconclusive, G9a inh 40µM, JMJD2A Tudor inconclusive
CCOC(=O)c1c(NC(=O)c2cc(-c3ccc(Br)cc3)on2)sc(C)c1C	G9a inh 2.8µM (no result: PLK1 PBD block, PI5P4K alpha inh)
Cc1ccc(NC(=O)c2cc(-c3ccco3)on2)cc1C	BAZ2B block inconclusive, G9a inh 50µM (no result: PI5P4K alpha inh)
COc1ccccc1OCCn1c(COc2cc(C)ccc2C)nc2ccccc21	G9a inh inconclusive (no result: PLK1 PBD block, PI5P4K alpha inh)
COc1ccc(CCCc2n[nH]c(=S)n2C)cc1C	HP1b chromo inh inconclusive, G9a inh 11µM, JMJD2A Tudor 5.6µM
O=[N+]([O-])c1ccccc1CN1CCN(S(=O)(=O)Cc2ccccc2)CC1	HP1b chromo inh inconclusive, BAZ2B block 44.7µM, JMJD2A Tudor 0.794µM (no result: G9a inh)
O=C(c1csnn1)N1CCC2(CCN(Cc3cc(C(F)(F)F)cc(C(F)(F)F)c3)CC2)CC1	none (no result: HP1b chromo inh, BAZ2B block, PLK1 PBD block, PI5P4K alpha inh, JMJD2A Tudor)
CC(=O)c1ccc(N2CCN(CC(O)COC(c3ccccc3)c3ccccc3)CC2)cc1 (stereo not drawn)	HP1b chromo inh 22µM, BAZ2B block 18µM, G9a inh 20µM, JMJD2A Tudor 10µM
COc1ccc(OCC(=O)Nc2ccccc2Cl)cc1	BAZ2B block 50.1µM
Cc1ccc(C)c(NC(=O)Cn2nnc(C(=O)NCc3ccccc3Cl)c2N)c1	none (no result: PLK1 PBD block, PI5P4K alpha inh)
Cc1ccc(NC(=O)Cn2cccc2)cc1C	BAZ2B block inconclusive, G9a inh inconclusive (no result: PI5P4K alpha inh)
O=C(O)Cc1ccc(C(=O)CSc2ccccc2)s1	BAZ2B block 50µM, PLK1 PBD block 12µM, G9a inh 56µM, PI5P4K alpha inh -59, JMJD2A Tudor 56µM
